Results as given in PubChem BioAssay (Tox21).
Records with an inconclusive call do not appear. Active and inactive are the calls of the source. Calls follow the shape of the dose curve; as a rule, active = well fitted curve in the direction sought with a large enough effect in the repeat runs; inconclusive = weak or mixed curves; inactive = no such curve, though single readings can be large; an effect the other way counts as inactive or inconclusive.

Test: qHTS assay for identifying genotoxic compounds that show differential cytotoxicity against isogenic chicken DT40 cell lines with known DNA damage response pathways - wild type cell line (AID 743012); also: nearly all actives have a fitted effect of over 60% in size
Details: DT40 wild type chicken cells viability, CellTiter-Glo, 40 h; series mostly up to 68.4 µM; activity change, negative = cytotoxicity: at the top concentration
How it was run: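 Quantitative HTS on parental DT40 cells: 40 h compound treatment at 37 C/5% CO2, with viability then determined by CellTiter-Glo luminescence. Values serve as the DNA repair-proficient reference for differential cytotoxicity.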
% is scaled to controls: 0 for no effect and ±100 for the full control effect; potency is read from the fitted curve at half-maximal effect.

Structure (SMILES) | activity change, negative = cytotoxicity | Potency
N#Cc1c(Cl)cccc1Cl | 5.58% (inactive) | 
CC1(C(=O)Nc2ccc(O)c(Cl)c2Cl)CCCCC1 |  | 68.6 µM (active)
CC1=NNC(=O)N(/N=C/c2cccnc2)C1 | 19.6% (inactive) | 
N#CCCC#N | 4.59% (inactive) | 
O=S(=O)(O)C(F)(F)C(F)(F)C(F)(F)C(F)(F)C(F)(F)C(F)(F)F | -1.91% (inactive) | 
COC(C)(C)C | 8.77% (inactive) | 
CCC(C)n1c(=O)[nH]c(C)c(Br)c1=O (stereo not drawn) | 4.3% (inactive) | 
COc1cc(OC)nc(Sc2cccc(Cl)c2C(=O)O)n1 | 24.6% (inactive) | 
CC(C=O)Cc1ccc2c(c1)OCO2 (stereo not drawn) | 26% (inactive) | 
[Cl][Sn]([Cl])([Cl])[Cl] | -1.46% [at 95 µM] (inactive) | 
CCS(=O)(=O)C(C)(C)S(=O)(=O)CC | 16.9% (inactive) | 
CN/C(=N\[N+](=O)[O-])NCC1CCOC1 (stereo not drawn) | 1.27% (inactive) | 
O=C(O)c1cccc(Cl)c1 | 4.69% (inactive) | 
CCCCCCBr | -6.96% [at 95 µM] (inactive) | 
COc1ccc2c(c1OC)CN1CCc3cc4c(cc3C1C2)OCO4 (stereo not drawn) |  | 11.4 µM (active)
CN1CCN(C(=O)O[C@H]2c3nccnc3C(=O)N2c2ccc(Cl)cn2)CC1 | 14.7% (inactive) | 
COc1cc(OC)nc(NC(=O)NS(=O)(=O)c2ncccc2C(=O)N(C)C)n1 | -3.86% (inactive) | 
Cc1cc(C)c(C(=O)P(=O)(C(=O)c2c(C)cc(C)cc2C)c2ccccc2)c(C)c1 | -6.01% (inactive) | 
Fc1ccc(C2(Cn3cncn3)OC2c2ccccc2Cl)cc1 (stereo not drawn) |  | 15.4 µM (active)
CCC(C)(C)c1cc(-n2nc3ccccc3n2)c(O)c(C(C)(C)CC)c1 | -9.83% [at 95 µM] (inactive) | 
COC(=O)C1=CCCN(C)C1 | 11% (inactive) | 
OCCBr | 7.86% (inactive) | 
C=C(C)CN(CC)c1c([N+](=O)[O-])cc(C(F)(F)F)cc1[N+](=O)[O-] | -4.38% (inactive) | 
CCN(Cc1ccc(Cl)nc1)/C(=C/[N+](=O)[O-])NC | 15.3% (inactive) | 
ClC(Cl)(Cl)C(Cl)(Cl)Cl | -0.828% [at 95 µM] (inactive) | 
c1coc(-c2nc3ccccc3[nH]2)c1 |  | 54.5 µM (active)

Test: qHTS assay for identifying genotoxic compounds that show differential cytotoxicity against isogenic chicken DT40 cell lines with known DNA damage response pathways - Rev3 mutant cell line (AID 743014); also: nearly all actives have a fitted effect of over 55% in size
Details: chicken DT40 Rev3-/- viability, CellTiter-Glo, 40 h; series mostly up to 68.4 µM; activity, negative = cytotoxicity: at the top concentration

Structure (SMILES) | activity, negative = cytotoxicity | Potency
N#Cc1c(Cl)cccc1Cl | -18.8% (inactive) | 
CC1(C(=O)Nc2ccc(O)c(Cl)c2Cl)CCCCC1 |  | 61.1 µM (active)
CCC/C(=N\OCC)C1=C(O)CC(CC(C)SCC)CC1=O (stereo not drawn) |  | 61.5 µM (active)
N#CCCC#N | -2.31% (inactive) | 
O=S(=O)(O)C(F)(F)C(F)(F)C(F)(F)C(F)(F)C(F)(F)C(F)(F)F | -0.955% (inactive) | 
COC(C)(C)C | 2.78% (inactive) | 
COc1cc(OC)nc(Sc2cccc(Cl)c2C(=O)O)n1 | 2.32% (inactive) | 
[Cl][Sn]([Cl])([Cl])[Cl] | 0.0448% [at 95 µM] (inactive) | 
C[C@]1(O)CC[C@H]2[C@@H]3CCC4=CC(=O)CC[C@]4(C)[C@@]3(F)[C@@H](O)C[C@@]21C | 5.33% [at 95 µM] (inactive) | 
CCS(=O)(=O)C(C)(C)S(=O)(=O)CC | 8.81% (inactive) | 
CN/C(=N\[N+](=O)[O-])NCC1CCOC1 (stereo not drawn) | -10.4% (inactive) | 
CCCSC(=O)Cl | -1.24% [at 95 µM] (inactive) | 
CC1(C)CON(Cc2ccccc2Cl)C1=O |  | 68.6 µM (active)
O=C(O)c1cccc(Cl)c1 | 9.43% (inactive) | 
CCCCCCBr | 4.08% [at 95 µM] (inactive) | 
CC(Oc1ccc(Oc2ncc(C(F)(F)F)cc2Cl)cc1)C(=O)O (stereo not drawn) |  | 68.6 µM (active)
CC(C)CC(N(C)C)C1(c2ccc(Cl)cc2)CCC1 (stereo not drawn) | -14.7% (inactive) | 
COc1cc(OC)nc(NC(=O)NS(=O)(=O)c2ncccc2C(=O)N(C)C)n1 | -0.0105% (inactive) | 
Fc1ccc(C2(Cn3cncn3)OC2c2ccccc2Cl)cc1 (stereo not drawn) |  | 34.4 µM (active)
CCC(C)(C)c1cc(-n2nc3ccccc3n2)c(O)c(C(C)(C)CC)c1 | 13.5% [at 95 µM] (inactive) | 
OC(c1ccc(F)cc1)(c1cncnc1)c1ccccc1Cl (stereo not drawn) |  | 30.6 µM (active)
OCCBr |  | 19.4 µM (active)
C=C(C)CN(CC)c1c([N+](=O)[O-])cc(C(F)(F)F)cc1[N+](=O)[O-] | -2.72% (inactive) | 
ClCC(Cl)Cl | -6.05% [at 95 µM] (inactive) | 
CCN(Cc1ccc(Cl)nc1)/C(=C/[N+](=O)[O-])NC | 4.92% (inactive) | 
ClC(Cl)(Cl)C(Cl)(Cl)Cl | -1.58% [at 95 µM] (inactive) | 
c1coc(-c2nc3ccccc3[nH]2)c1 |  | 24.3 µM (active)

Test: qHTS assay for identifying genotoxic compounds that show differential cytotoxicity against isogenic chicken DT40 cell lines with known DNA damage response pathways - Rad54/Ku70 mutant cell line (AID 743015); also: nearly all actives have a fitted effect of over 60% in size
Details: DT40 Rad54/Ku70 mutant viability, CellTiter-Glo, 40 h; series mostly up to 66.8 µM; activity change, negative = cytotoxicity: at the top concentration

Structure (SMILES) | activity change, negative = cytotoxicity | Potency
N#Cc1c(Cl)cccc1Cl | -0.679% (inactive) | 
CC1(C(=O)Nc2ccc(O)c(Cl)c2Cl)CCCCC1 |  | 61.1 µM (active)
CCC/C(=N\OCC)C1=C(O)CC(CC(C)SCC)CC1=O (stereo not drawn) |  | 61.5 µM (active)
CC1=NNC(=O)N(/N=C/c2cccnc2)C1 | 1.51% (inactive) | 
N#CCCC#N | 7.22% (inactive) | 
O=S(=O)(O)C(F)(F)C(F)(F)C(F)(F)C(F)(F)C(F)(F)C(F)(F)F | 6.21% (inactive) | 
COC(C)(C)C | 6.16% (inactive) | 
CCC(C)n1c(=O)[nH]c(C)c(Br)c1=O (stereo not drawn) | -4.01% (inactive) | 
COc1cc(OC)nc(Sc2cccc(Cl)c2C(=O)O)n1 | -8.5% (inactive) | 
CC(C=O)Cc1ccc2c(c1)OCO2 (stereo not drawn) | -0.0907% (inactive) | 
[Cl][Sn]([Cl])([Cl])[Cl] | -0.753% [at 95.1 µM] (inactive) | 
C[C@]1(O)CC[C@H]2[C@@H]3CCC4=CC(=O)CC[C@]4(C)[C@@]3(F)[C@@H](O)C[C@@]21C |  | inactive
CCS(=O)(=O)C(C)(C)S(=O)(=O)CC | 10.5% (inactive) | 
CN/C(=N\[N+](=O)[O-])NCC1CCOC1 (stereo not drawn) | -4.33% (inactive) | 
O=C(O)c1cccc(Cl)c1 | -0.0084% (inactive) | 
CCCCCCBr | -2.31% [at 95.1 µM] (inactive) | 
CN1CCN(C(=O)O[C@H]2c3nccnc3C(=O)N2c2ccc(Cl)cn2)CC1 | 11.5% (inactive) | 
CC(Oc1ccc(Oc2ncc(C(F)(F)F)cc2Cl)cc1)C(=O)O (stereo not drawn) |  | 61.1 µM (active)
COc1cc(OC)nc(NC(=O)NS(=O)(=O)c2ncccc2C(=O)N(C)C)n1 | -2.11% (inactive) | 
Cc1cc(C)c(C(=O)P(=O)(C(=O)c2c(C)cc(C)cc2C)c2ccccc2)c(C)c1 | 1.74% (inactive) | 
Fc1ccc(C2(Cn3cncn3)OC2c2ccccc2Cl)cc1 (stereo not drawn) |  | 27.3 µM (active)
CCC(C)(C)c1cc(-n2nc3ccccc3n2)c(O)c(C(C)(C)CC)c1 | -2.03% [at 95.1 µM] (inactive) | 
COC(=O)C1=CCCN(C)C1 | 4.2% (inactive) | 
CC(CCc1ccccc1)NC(C)C(O)c1ccc(O)cc1 (stereo not drawn) | -17.6% (inactive) | 
OC(c1ccc(F)cc1)(c1cncnc1)c1ccccc1Cl (stereo not drawn) |  | 61.1 µM (active)
C=C(C)CN(CC)c1c([N+](=O)[O-])cc(C(F)(F)F)cc1[N+](=O)[O-] | -40.6% (inactive) | 
ClCC(Cl)Cl | -12.6% [at 95.1 µM] (inactive) | 
CCN(Cc1ccc(Cl)nc1)/C(=C/[N+](=O)[O-])NC | 4.18% (inactive) | 
ClC(Cl)(Cl)C(Cl)(Cl)Cl | 3.51% [at 95.1 µM] (inactive) | 
c1coc(-c2nc3ccccc3[nH]2)c1 |  | 54.5 µM (active)
